The source of these data is PubChem BioAssay (NCATS).

A short description of one test: qHTS profiling of the MIPE4 collection as inhibitors of Plasmodium falciparum (3D7) proliferation (AID 743344).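 Also: scaled between DMSO vehicle wells and 0.29 µM artemisinin as full inhibition.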 The settings on record: P. falciparum 3D7 in erythrocytes, SYBR Green DNA fluorescence, 72 h; at 28.5 µM. The essentials:
(§1)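 Parasite DNA was quantified by SYBR Green I fluorescence (ex 485, em 535 nm) after overnight lysis in saponin/Triton buffer at room temperature. Cultures at 0.3% parasitemia and 2.5% hematocrit were first exposed to compound for 72 h at 37 C; signals were normalised to artemisinin (0.29 uM) and vehicle wells.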
With `CC(C)(C)c1cc(O)c(CN)c(C(C)(C)C)c1`, the parasite growth, % of DMSO control came out at 6.1%.
On the same count and under the same terms, in the case of `O=C(Nc1ccc(-c2ccccc2)cc1)[C@H](Cc1ccc(O[S+](=O)([O-])c2cccc3cnccc23)cc1)N[S+](=O)([O-])c1cccc2cnccc12` it was 5.02%; in that of `CC(C)(C)OC(=O)N[C@@H](Cc1ccc(O[S+](=O)([O-])c2cccc3cnccc23)cc1)C(=O)N1CCN(Cc2ccccc2)CC1`, 5.32%.
Turning to `CC(C)(C)OC(=O)N[C@@H](Cc1ccc(OS(=O)(=O)c2cccc3cnccc23)cc1)C(=O)N1CCCN(C(=O)OC(C)(C)C)CC1`, the parasite growth, % of DMSO control came out at 5.32%.
Still for that read-out and setting: in the case of `O=C([C@H](Cc1ccc(O[S+](=O)([O-])c2cccc3cnccc23)cc1)N[S+](=O)([O-])c1cccc2cnccc12)N1CCN(Cc2ccccc2)CC1` it was 4.76%.

The nature of another test: qHTS profiling of the MIPE4 collection as inhibitors of Plasmodium falciparum (DD2) proliferation (AID 743345). The settings on record: P. falciparum Dd2 in erythrocytes, SYBR Green DNA, 72 h; at 28.5 µM. The essentials:
as §1
As to `CC(C)(C)c1cc(O)c(CN)c(C(C)(C)C)c1`, the parasite growth remaining, % of DMSO control (lower = more inhibition) turned out to be 7.28%.
For the compound `O=C(Nc1ccc(-c2ccccc2)cc1)[C@H](Cc1ccc(O[S+](=O)([O-])c2cccc3cnccc23)cc1)N[S+](=O)([O-])c1cccc2cnccc12`, the parasite growth remaining, % of DMSO control (lower = more inhibition) is 10.4%.
Still for that read-out and setting: to `CC(C)(C)OC(=O)N[C@@H](Cc1ccc(O[S+](=O)([O-])c2cccc3cnccc23)cc1)C(=O)N1CCN(Cc2ccccc2)CC1` belongs 7.86%; to `CC(C)(C)OC(=O)N[C@@H](Cc1ccc(OS(=O)(=O)c2cccc3cnccc23)cc1)C(=O)N1CCCN(C(=O)OC(C)(C)C)CC1`, 7.99%; to `O=C([C@H](Cc1ccc(O[S+](=O)([O-])c2cccc3cnccc23)cc1)N[S+](=O)([O-])c1cccc2cnccc12)N1CCN(Cc2ccccc2)CC1`, 6.64%.
